This note sets out measurements from PubChem BioAssay.

In experiment [1] the test system is XIP peptide (Xip251-270) binding. The experiment can be described thus: small-molecule binders of XIP peptide, primary screen, biochemical, small-molecule microarray, fluorescence 635/667 nm, 0.1 µg/mL protein (AID 1182). The note with it: fluorescent protein binding, 635 nm, higher = more signal, called active from +8 up or from −8 down.
A further experiment has as its system XIP peptide (Xip251-270). The experiment can be described thus: small-molecule binders of XIP peptide, primary screen, biochemical, small-molecule microarray, fluorescence 635/667 nm, 0.5 µg/mL protein (AID 1183). The note with it: small-molecule microarray binding, fluorescence 635 nm; higher = more signal.
Experiment [2] can be described thus: Plasmodium falciparum growth inhibition, primary screen, strain 3D7, DAPI fluorescence, 100 nL (AID 1184).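 Further: parasites grown inside human red blood cells in medium with human serum.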 The note with it: P. falciparum 3D7 growth, 3 d, higher = more signal.
In experiment [3] the target is Homeobox protein Hox-A13 (Mus musculus) (UniProt Q62424). The experiment can be described thus: inhibitors of HoxA13-DNA binding, primary screen, biochemical, fluorescence polarization, labeled oligonucleotide (AID 1185). The conditions noted are these: 15 min, higher = more signal, called active from +8 up or from −8 down.
Chain of Homeobox protein Hox-A13 (Mus musculus) (Q62424 whole entry, looked up): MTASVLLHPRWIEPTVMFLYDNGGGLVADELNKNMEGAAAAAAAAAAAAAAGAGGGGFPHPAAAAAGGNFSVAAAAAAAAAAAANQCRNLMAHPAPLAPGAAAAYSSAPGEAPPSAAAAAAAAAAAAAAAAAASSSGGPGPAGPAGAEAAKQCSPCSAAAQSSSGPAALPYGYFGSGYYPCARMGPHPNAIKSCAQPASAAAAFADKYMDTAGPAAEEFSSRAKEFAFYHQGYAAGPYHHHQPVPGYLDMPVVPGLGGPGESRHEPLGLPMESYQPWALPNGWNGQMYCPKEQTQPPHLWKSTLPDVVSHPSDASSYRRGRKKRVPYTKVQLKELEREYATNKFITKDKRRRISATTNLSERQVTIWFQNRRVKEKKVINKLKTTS

Activity calls are given as the source filed them.

As for `CCOC(=O)[C@H](CC(C)C)NC(=O)CCC1CC(OC(=O)NCc2cccc3ccccc23)CC2(CCCC(COC(=O)NCCC(C)C)O2)O1` (some centres not stated), the values for the composite z-score (in experiment [1]; in the experiment with XIP peptide (Xip251-270)) were -0.299 (inactive) and 0.434, respectively. The z-score in experiment [2] was -0.267; in experiment [3] it was -6.1 (inactive).

Consider `Cc1ccc(S(=O)(=O)OC[C@H]2CN3[C@H](c4ccc(Br)cc4)[C@@H](C)CC[C@H]3C(=O)O2)cc1`, for which the composite z-score in experiment [1] is 0.225 (inactive); in the experiment with XIP peptide (Xip251-270), 0.564. The z-score was 0.565 in experiment [2] and -5.13 (inactive) in experiment [3].

Take `CCCNC(=O)OC[C@H]1O[C@H](c2ccccc2)C=C[C@@H]1Oc1ccc(OC)cc1`: the composite z-score in experiment [1] was -0.174 (inactive); in the experiment on XIP peptide (Xip251-270), 0.631. Also, the z-score is 0.284 in experiment [2] and -1.63 (inactive) in experiment [3].

In the case of `COC(=O)CC=C[C@@H](C)[C@@H](C=NO[C@@H](C)c1cc(-c2c(C)cc(C)cc2C)no1)NS(=O)(=O)c1ccc(C)cc1`, the composite z-score is -0.105 (inactive) in experiment [1] and -0.91 in the experiment with XIP peptide (Xip251-270). Besides, the z-score in experiment [2] is -0.842; in experiment [3] it was -2.92 (inactive).

Regarding `O=C(NN=C1C[C@@H](O)[C@@H](O)[C@@H]2[C@@H]3C(=O)N(C[C@@H]4CCCO4)C(=O)[C@@H]3CC[C@H]12)OCc1ccccc1`, the composite z-score in experiment [1] was -0.526 (inactive); with XIP peptide (Xip251-270) it was -0.314. Also, the z-score in experiment [2] was 0.0837; in experiment [3] it was 0.901 (inactive).

For `CO[C@H]1COC(=O)CC=C[C@@H](C)[C@H](OC)COC(=O)[C@@H]2CCCN2C(=O)CC=C[C@@H]1C`, the composite z-score in experiment [1] was 0.832 (inactive); in the experiment with XIP peptide (Xip251-270), 0.678. For the same molecule, the z-score in experiment [2] was 0.095; in experiment [3] it was -0.438 (inactive).

`CO[C@@H]1COC(=O)[C@@H]2CCCN2C(=O)[C@@H](C)COC(=O)CC=C[C@H]1C`: the composite z-score in experiment [1] is 0.523 (inactive); in the experiment on XIP peptide (Xip251-270) it was 0.569. Besides, the z-score in experiment [2] was 0.442; in experiment [3], -0.236 (inactive).

Regarding `CON=C1[C@H]2CCn3c(=O)n(-c4ccccc4)c(=O)n3[C@H]2[C@H](O)[C@@H]2O[C@H]12`, the composite z-score in experiment [1] is -0.0682 (inactive); in the experiment on XIP peptide (Xip251-270), 0.491. For the same molecule, the results for the z-score in experiment [2] and in experiment [3] were -0.573 and -0.465 (inactive), respectively.

Regarding `C=CC[C@@H]1C=C[C@H](ON=C(C)CCC(=O)OC[C@H]2O[C@H](c3ccccc3)C=C[C@@H]2Oc2ccc(OC)cc2)[C@@H](CO)O1`, the composite z-score is 0.0195 (inactive) in experiment [1] and 0.595 in the experiment on XIP peptide (Xip251-270). The results for the z-score in experiment [2] and in experiment [3] were 0.298 and -5.41 (inactive), respectively.

For `CC(C)=CCCC(C)=CCON=C1C[C@@H](O)[C@@H](O)[C@@H]2[C@@H]3C(=O)N(Cc4ccccc4)C(=O)[C@@H]3CC[C@@H]12`, the composite z-score in experiment [1] was 0.146 (inactive); with XIP peptide (Xip251-270) it was 0.703. Moreover, the z-score in experiment [2] was 0.83; in experiment [3] it was -0.241 (inactive).

Take `C[C@H]1COC(=O)[C@@H]2CCCN2C(=O)[C@@H](C)COC(=O)[C@H](Cc2ccccc2)NC1=O`: the composite z-score in experiment [1] was -0.102 (inactive); with XIP peptide (Xip251-270) it was 0.435. Moreover, the results for the z-score in experiment [2] and in experiment [3] were -0.735 and 0.163 (inactive), respectively.

As for `CCOC(=O)[C@H](CC(C)C)NC(=O)CCC1CC(OC(=O)NCc2cccc3ccccc23)CC2(CCCC(COC(=O)NCc3ccncc3)O2)O1` (some centres not stated), the composite z-score was 1.56 (inactive) in experiment [1] and 0.53 in the experiment on XIP peptide (Xip251-270). Further, the z-score is -0.652 in experiment [2] and -6.29 (inactive) in experiment [3].

`CCOC(=O)[C@H](Cc1ccccc1)NC(=O)CCC1CC(OC(=O)NCCc2ccc(F)cc2)CC2(CCCC(COC(=O)NCc3ccccc3)O2)O1` (some centres not stated): the composite z-score in experiment [1] is 0.501 (inactive); with XIP peptide (Xip251-270) it was 0.283. Moreover, the z-score in experiment [2] is -1.64; in experiment [3] it was -2.25 (inactive).
